Source: PubChem BioAssay (Johns Hopkins Ion Channel Center)
KCNQ2 enhance = enhances the rat KCNQ2 potassium channel; AID 2239; CHO-K1 KCNQ2, FluxOR thallium flux fluorescence; hits give high values; O88943; actives 0.54% (n = 310,000); B-score at 10 µM;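 active = fluorescence ratio B-score at least 3 SD of library B-scores, with initial fluorescence B-score within 3 of them, cut at about 5.3 in these data; same plate scores as AID 2156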;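 also: B-score of peak minus minimum over baseline fluorescence ratio after K+ and Tl+ stimulus; positive B-score means potentiation of KCNQ2 with more thallium influx and brighter signal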
Target sequence (O88943 whole entry, looked up): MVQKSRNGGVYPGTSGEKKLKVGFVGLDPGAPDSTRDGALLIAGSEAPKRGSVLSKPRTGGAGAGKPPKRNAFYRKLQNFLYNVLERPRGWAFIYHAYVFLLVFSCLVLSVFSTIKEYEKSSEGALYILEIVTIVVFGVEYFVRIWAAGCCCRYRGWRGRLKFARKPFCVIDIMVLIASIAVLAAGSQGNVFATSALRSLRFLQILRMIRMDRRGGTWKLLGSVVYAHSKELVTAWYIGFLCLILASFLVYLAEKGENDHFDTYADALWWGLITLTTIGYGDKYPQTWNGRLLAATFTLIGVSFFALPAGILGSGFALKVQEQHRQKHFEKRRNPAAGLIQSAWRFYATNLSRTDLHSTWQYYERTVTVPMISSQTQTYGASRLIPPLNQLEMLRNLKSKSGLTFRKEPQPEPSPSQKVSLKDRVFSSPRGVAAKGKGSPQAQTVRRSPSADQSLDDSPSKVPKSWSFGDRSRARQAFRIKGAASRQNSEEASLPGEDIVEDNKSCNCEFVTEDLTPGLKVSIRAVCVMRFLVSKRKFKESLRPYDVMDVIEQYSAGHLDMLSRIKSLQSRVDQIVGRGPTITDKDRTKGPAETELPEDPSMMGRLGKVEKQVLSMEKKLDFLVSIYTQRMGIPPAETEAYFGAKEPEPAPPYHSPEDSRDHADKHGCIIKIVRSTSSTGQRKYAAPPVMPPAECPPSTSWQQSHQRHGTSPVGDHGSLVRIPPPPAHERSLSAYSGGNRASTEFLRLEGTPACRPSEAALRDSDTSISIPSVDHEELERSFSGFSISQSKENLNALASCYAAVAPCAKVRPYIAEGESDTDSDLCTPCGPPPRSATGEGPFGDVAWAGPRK
KCNQ2 block = KCNQ2 (rat) channel inhibition. O88943. CHO-K1 KCNQ2, FluxOR thallium flux, 20 min; hits give low values. B-score at 10 µM. actives 1.1% (n = 310,000). AID 2156;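 active = fluorescence ratio B-score at most minus 3 library SDs, with starting brightness B-score within 2 library SDs, cut at about -5.5 in these data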
Each line names hits and unclear results; the compound was inactive in the other large screens. Shown are actives, neighbours in structure and some others; about 1.6% of the full set was active somewhere.

O=C1OCC(c2ccccc2)=C1c1ccccc1	none
O=C(NCc1ccc2c(c1)OCO2)NC12CC3CC(CC(C3)C1)C2	KCNQ2 enhance 25
Cc1ccc(S(=O)(=O)N2c3cc(C)ccc3OCC2C(C)(C)C)cc1 (stereo not given)	KCNQ2 block -6.25
O=S(=O)(NC(=NC1CCCCC1)c1ccccc1F)c1ccccc1	none (no result: KCNQ2 enhance)
O=C(O)c1cc(S(=O)(=O)Nc2ccccc2Cc2ccccc2)ccc1Cl	KCNQ2 block -8.1
COc1ccc(C(=O)NC(Cc2c[nH]c3ccccc23)C(=O)O)cc1 (stereo not given)	none (no result: KCNQ2 enhance)
O=C(O)c1ccc(Cl)c(S(=O)(=O)Nc2ccccc2Cc2ccccc2)c1	none (no result: KCNQ2 enhance)
Nc1cc(-c2ccc(Cl)cc2)nn1S(=O)(=O)c1cccc2nsnc12	none
C/C=C(/C)C(=O)OC1c2c(ccc3ccc(=O)oc23)OC(C)(C)C1OC(=O)/C(C)=C\C (stereo not given)	KCNQ2 block -9.9
OCC1(CO)COC(CCc2ccccc2)=N1	none (no result: KCNQ2 enhance)
CC(C)(C)C(=O)c1no[n+]([O-])c1/C(=N/O)C(C)(C)C	KCNQ2 block -7
Cc1cc(C)c(S(=O)(=O)Nc2ccc(C(=O)O)cc2)cc1S(=O)(=O)Nc1ccc(C(=O)O)cc1	none
COc1cccc(-n2c(CN3CCN(c4cccc(C)c4)C(C)C3)nc3ccc([N+](=O)[O-])cc3c2=O)c1 (stereo not given)	KCNQ2 block -5.78
CC1CN(c2nc3ccccc3nc2C(C#N)C(=O)NCc2ccc3c(c2)OCO3)CC(C)O1 (stereo not given)	KCNQ2 block -5.6
O=c1[nH]cnc2scc(-c3ccc(Br)cc3)c12	none
COc1ccc(NC(C)C(=O)N/N=C/c2ccccc2OCc2cccc(Br)c2)cc1 (stereo not given)	none (no result: KCNQ2 enhance)
COc1ccc(-c2cc(C(=O)NN3CCOCC3)c3ccccc3n2)cc1OC	none
COC(=O)c1cc(CNC(=O)CCCSc2ccccc2)ccc1OC	none (no result: KCNQ2 enhance)
COc1ccc(CNCc2ccncc2)c(OC)c1	none
O=C(CSc1nnc(-c2c[nH]c3ccccc23)o1)N(Cc1ccccc1)c1ccc(F)cc1	none (no result: KCNQ2 enhance)
O=C(NCCS(=O)(=O)N1CCN(c2ccccc2)CC1)c1cccs1	none
Oc1ccc(-c2nc3ccccn3c2NCc2ccco2)cc1	KCNQ2 block -5.8
O=C(Nc1ccccc1F)c1cc(-c2ccco2)nc2ccccc12	none
Cc1ccc(NC(=S)NC(=O)c2ccc(Br)o2)c(C)c1	none
Cc1ccccc1Nc1cccc2nonc12	none (no result: KCNQ2 enhance)
COc1ccccc1C(=O)NC(=O)COC(=O)c1ncc(Cl)c(Cl)c1Cl	none (no result: KCNQ2 enhance)
COc1cccc(/C=C/C(=O)c2ccc3c(c2)OCCO3)c1OC	none (no result: KCNQ2 enhance)
COc1ccc(/C=C/C(=O)N2CCCc3ccccc32)c(OC)c1	none (no result: KCNQ2 enhance)
O=C(c1c[nH]c(C(=O)C(Cl)(Cl)Cl)c1)c1ccc(F)cc1F	none (no result: KCNQ2 enhance)
CC(=O)Oc1ccc(C(=O)Nc2cc(C)on2)cc1	none (no result: KCNQ2 enhance)
O=C(Cc1ccc(Cl)cc1)N1CCN(c2ccccc2)CC1	none (no result: KCNQ2 enhance)
COc1ccc(/C=C(/C(=O)Nc2ccccc2C(=O)N2CCCC2)c2ccccc2)cc1	KCNQ2 block -6.61
CC1CCN(c2oc(Cc3cccc4ccccc34)nc2C#N)CC1	KCNQ2 block -5.9
O=C(COc1cccc(C(F)(F)F)c1)NCC(c1ccco1)N1CCCCC1 (stereo not given)	KCNQ2 block -5.6
Cc1ccc2nc(SCC(=O)Nc3cccc(S(=O)(=O)NC4=NCCCCC4)c3)[nH]c2c1	none
NC(=O)NC(=O)COC(=O)CCSc1ccccc1	none
O=C(NNC1=C(C(=O)C(F)(F)F)CCC1)c1ccccc1O	KCNQ2 enhance 11
C[n+]1c(-c2ccccc2)sc([S-])c1-c1ccccc1	none (no result: KCNQ2 enhance)
C[N+](C)=C1SCC(C)(/C=N/O)S1 (stereo not given)	none (no result: KCNQ2 enhance)
Brc1ccc(/C=N/Nc2ccc3ccccc3n2)cc1	none
CCCCC(O)(CCCC)C(=O)NN(C(=O)OC)c1ccccc1	none (no result: KCNQ2 enhance)
CCN(Cc1ccccc1)S(=O)(=O)c1cc(C(=O)NC2CCCCCC2)ccc1OC	KCNQ2 block -6.8
COc1ccc(Br)cc1/C=N/Nc1cccc(C(=O)O)c1	none
Cc1ccc(OCC(=O)Nc2c3c(nn2C(C)(C)C)CS(=O)(=O)C3)cc1	none (no result: KCNQ2 enhance)
CC(=O)Nc1ccc(S(=O)(=O)N2CCC(C(=O)NCc3ccncc3)CC2)cc1	none (no result: KCNQ2 enhance)
O=C(NCc1ccccc1)C(c1cccs1)N(Cc1cccs1)C(=O)c1cnccn1 (stereo not given)	KCNQ2 block -6
O=C(CN(Cc1ccco1)C(=O)c1cccc(Cl)c1)Nc1c(Cl)cc(Cl)cc1Cl	KCNQ2 block -5.7
COc1ccc2nc(N=Nc3c(O)ccc4ccccc34)sc2c1	KCNQ2 enhance 8.2
O=C(O)c1ccc(COc2c(F)c(F)cc(F)c2F)cc1	KCNQ2 block -9
O=Cc1cccc(OC(=O)Nc2ccccc2)c1	none
O=C(NC(=S)Nc1ccccc1)c1ccc(-c2ccccc2)cc1	none
C=CCN(CC=C)C(=S)NC(=O)c1ccc(C)c(Br)c1	KCNQ2 enhance 24
C=CCN1C(=O)/C(=C\c2ccco2)C(C(=O)OC)=C1C	none
O=C(COc1ccc(Br)cc1)N1CCc2ccccc2C1	KCNQ2 block -6.5
CCCNC(=O)Cc1ccsc1	KCNQ2 block -7.8
Cc1ccc(CCNC(=O)c2cccc(NC3=NC4CS(=O)(=O)CC4S3)c2)cc1 (stereo not given)	none
COc1ccc(C(=O)Nc2nc(CC(=O)NCCc3ccccc3OC)cs2)cc1	none
O=C(c1cccc(Cl)c1)N1CCC(=O)N(C(COCc2ccccc2)Cc2ccccc2)CC1 (stereo not given)	KCNQ2 block -5.8
O=C(CSc1nc(=O)n2ccccc2n1)NCc1ccccc1	none
COc1ccccc1/C=N/NC(=O)c1cc2c(ccc3ccccc32)o1	KCNQ2 block -6.4
N#Cc1nc(COc2ccccc2)oc1N1CCN(Cc2ccccc2)CC1	KCNQ2 block -6.4
Cc1cccc(-c2noc(CN(C(=O)C34CC5CC(CC(C5)C3)C4)C(C)C)n2)c1	KCNQ2 block -5.7
C=CCN(CC=C)C(=S)NC(=O)c1ccc(OC)cc1	none
O=C1c2ccccc2C(O)N1Cc1ccco1 (stereo not given)	none
COCCn1c(SCC(=O)N2CCCc3ccccc32)nc2c(c1=O)SC(C)C2 (stereo not given)	none (no result: KCNQ2 enhance)
CN(/N=C/c1cc(Br)cc(Br)c1O)c1ccccc1	none (no result: KCNQ2 enhance)
COc1cccc(CNCc2ccc(OC)c3ccccc23)c1OC	none
Cc1nn(Cc2ccccc2)c2ncccc12	none (no result: KCNQ2 enhance)
